Results from PubChem BioAssay.
Active and inactive are the calls of the source.

What was measured:
[1] = system: Plasmodium falciparum Sir2 (PF13_0152, Sir2A); assay: pfSir2 binders on small-molecule microarrays, primary screen, biochemical, small-molecule microarray, 635 nm fluorescence (AID 1098); settings: small-molecule microarray binding, fluorescence 635 nm; higher = more signal;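 note: score merges spot fluorescence intensity with its signal-to-noise ratio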
[2] = small-molecule microarray binders of probe aDKK1, primary screen, biochemical, biotinylated probe, 635/667 nm fluorescence (AID 1099); settings: higher = more signal;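 note: score merges 667nm spot fluorescence with signal to noise across triplicate slides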
[3] = small-molecule microarray binders of probe aCHRDL2, primary screen, biochemical, biotinylated probe, 635/667 nm fluorescence (AID 1100); settings: higher = more signal
[4] = splicing luciferase reporter signal modulators, primary screen, spliceosome inhibition project, cell-based, HEK293, splice +/- reporter (AID 1101); settings: luminescence, 24 h, higher = more signal, called active from +8 up or from −8 down;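 note: HEK293 cells carrying a splicing-competent luciferase reporter gene; test concentration not given here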
[5] = target: Fibroblast growth factor 10 (Homo sapiens) (UniProt O15520); assay: FGF10 binders on small-molecule microarrays, primary screen, biochemical, small-molecule microarray, 635 nm fluorescence (AID 1102); settings: FGF10 binding, fluorescence 635 nm, higher = more signal
Chain of Fibroblast growth factor 10 (Homo sapiens) (O15520 whole entry, looked up): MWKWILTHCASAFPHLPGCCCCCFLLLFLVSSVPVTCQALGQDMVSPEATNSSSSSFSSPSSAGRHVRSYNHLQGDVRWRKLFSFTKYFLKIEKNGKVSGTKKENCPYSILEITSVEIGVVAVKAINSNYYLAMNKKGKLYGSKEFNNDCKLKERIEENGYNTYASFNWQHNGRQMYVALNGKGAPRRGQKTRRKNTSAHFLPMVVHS

[6] = system: glycogen synthase kinase-3 (GSK3A per assay name; protocol says GSK3B); assay: GSK3 binders on small-molecule microarrays, primary screen, biochemical, small-molecule microarray, 635 nm fluorescence, GSK3A (AID 1103); settings: small-molecule microarray binding, fluorescence 635 nm; higher = more signal; note: the record names both GSK3A and GSK3B
[7] = target: Epidermal growth factor receptor (Homo sapiens) (UniProt P00533); assay: EGFR binders on small-molecule microarrays, primary screen, biochemical, small-molecule microarray, 635 nm fluorescence (AID 1104); settings: EGFR binding, higher = more signal;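 note: score merges 667 nm emission intensity with spot signal to noise over triplicate slides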
Chain of Epidermal growth factor receptor (Homo sapiens) (P00533 whole entry, looked up): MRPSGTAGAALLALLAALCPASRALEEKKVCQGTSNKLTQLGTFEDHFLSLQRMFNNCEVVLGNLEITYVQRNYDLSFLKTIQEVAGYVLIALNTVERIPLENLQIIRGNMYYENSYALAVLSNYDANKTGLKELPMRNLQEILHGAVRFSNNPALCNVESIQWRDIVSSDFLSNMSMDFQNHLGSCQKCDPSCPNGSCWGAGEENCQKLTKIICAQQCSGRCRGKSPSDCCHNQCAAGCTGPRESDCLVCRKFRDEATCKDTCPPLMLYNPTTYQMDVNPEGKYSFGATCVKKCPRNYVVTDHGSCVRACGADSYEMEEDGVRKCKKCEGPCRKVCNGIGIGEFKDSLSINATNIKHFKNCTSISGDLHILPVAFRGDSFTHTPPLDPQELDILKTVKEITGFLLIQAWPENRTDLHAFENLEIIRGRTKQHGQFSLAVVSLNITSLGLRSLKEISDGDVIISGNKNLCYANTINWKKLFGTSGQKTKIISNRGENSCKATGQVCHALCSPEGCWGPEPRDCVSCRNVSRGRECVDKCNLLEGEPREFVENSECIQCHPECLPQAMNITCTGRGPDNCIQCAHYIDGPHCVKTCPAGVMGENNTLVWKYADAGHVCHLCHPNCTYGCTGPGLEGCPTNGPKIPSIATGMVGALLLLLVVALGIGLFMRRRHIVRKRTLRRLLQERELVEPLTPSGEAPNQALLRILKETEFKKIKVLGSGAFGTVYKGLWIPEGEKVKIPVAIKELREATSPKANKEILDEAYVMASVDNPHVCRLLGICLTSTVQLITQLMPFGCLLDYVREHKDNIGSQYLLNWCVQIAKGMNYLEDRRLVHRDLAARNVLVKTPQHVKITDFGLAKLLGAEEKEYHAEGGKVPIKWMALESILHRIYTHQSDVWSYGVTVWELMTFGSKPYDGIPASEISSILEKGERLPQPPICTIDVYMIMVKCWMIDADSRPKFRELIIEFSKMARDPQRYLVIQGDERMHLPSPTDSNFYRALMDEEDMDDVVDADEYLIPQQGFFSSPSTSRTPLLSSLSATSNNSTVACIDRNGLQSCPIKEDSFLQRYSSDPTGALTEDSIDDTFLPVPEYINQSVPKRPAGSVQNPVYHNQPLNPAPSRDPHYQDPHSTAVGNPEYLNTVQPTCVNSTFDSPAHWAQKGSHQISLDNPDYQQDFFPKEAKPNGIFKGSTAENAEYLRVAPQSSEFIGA

[8] = target: Follistatin-related protein 3 (Homo sapiens) (UniProt O95633); assay: FSTL3 binders on small-molecule microarrays, primary screen, biochemical, small-molecule microarray, 635 nm fluorescence (AID 1105); settings: FSTL3 binding, higher = more signal;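 note: score merges emission near 667 nm and signal to noise per printed spot across three slides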
Chain of Follistatin-related protein 3 (Homo sapiens) (O95633 whole entry, looked up): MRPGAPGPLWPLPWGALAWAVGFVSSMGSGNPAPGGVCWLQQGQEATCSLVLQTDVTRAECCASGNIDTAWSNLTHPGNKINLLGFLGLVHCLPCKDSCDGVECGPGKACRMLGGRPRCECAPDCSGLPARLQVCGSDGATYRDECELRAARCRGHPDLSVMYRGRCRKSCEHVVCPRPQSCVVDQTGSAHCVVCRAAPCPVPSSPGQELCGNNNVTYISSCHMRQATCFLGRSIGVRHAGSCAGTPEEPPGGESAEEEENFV

[9] = target: Dickkopf-related protein 1 (Homo sapiens) (UniProt O94907); assay: DKK1 binders on small-molecule microarrays, primary screen, biochemical, small-molecule microarray, 635 nm fluorescence scan (AID 1106); settings: DKK1 binding, higher = more signal;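 note: score merges emission near 667 nm with signal to noise over three replicate slides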
Chain of Dickkopf-related protein 1 (Homo sapiens) (O94907 whole entry, looked up): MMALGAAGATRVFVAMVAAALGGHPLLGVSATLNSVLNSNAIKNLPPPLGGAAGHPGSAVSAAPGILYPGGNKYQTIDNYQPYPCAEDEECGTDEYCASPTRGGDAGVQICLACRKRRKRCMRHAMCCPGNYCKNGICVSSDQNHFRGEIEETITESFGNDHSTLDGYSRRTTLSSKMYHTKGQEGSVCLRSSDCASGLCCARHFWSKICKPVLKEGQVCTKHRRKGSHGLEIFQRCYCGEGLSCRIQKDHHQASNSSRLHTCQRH

[10] = system: Inhibin beta A chain (activin A); assay: INHBA (activin A) binders on microarrays, primary screen, biochemical, small-molecule microarray, 635 nm fluorescence scan (AID 1107); settings: small-molecule microarray binding, higher = more signal;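 note: mouse activin A protein probed at 4.33 µg/mL on printed slides; score merges bound-protein fluorescence near 667 nm with spot signal-to-noise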
[11] = system: Human papillomavirus type 1a protein E7 (residues 44-93); assay: HPV1a E7 fragment binders on microarrays, primary screen, biochemical, small-molecule microarray, residues 44-93, 635 nm fluorescence (AID 1108); settings: small-molecule microarray binding, fluorescence 635 nm; higher = more signal;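 note: E7 fragment applied at 1 µg/mL in TBST for 1 h at 4 C; score combines spot fluorescence with its signal to noise ratio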
[12] = modulators of HCV replicon luciferase signal, primary screen, HCV replication inhibitor project, Huh7 cells, luciferase reporter (AID 1109); settings: 48 h, higher = more signal;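 note: huh7 hepatoma cells harbouring a luciferase neomycin HCV replicon reporter; luciferase luminescence as measure of HCV replicon replication; test concentration not given here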
[13] = target: Left-right determination factor 2 (Homo sapiens) (UniProt O00292); assay: LEFTY2 binders on small-molecule microarrays, primary screen, biochemical, small-molecule microarray, 635 nm fluorescence scan (AID 1110); settings: LEFTY2 binding, higher = more signal
Chain of Left-right determination factor 2 (Homo sapiens) (O00292 whole entry, looked up): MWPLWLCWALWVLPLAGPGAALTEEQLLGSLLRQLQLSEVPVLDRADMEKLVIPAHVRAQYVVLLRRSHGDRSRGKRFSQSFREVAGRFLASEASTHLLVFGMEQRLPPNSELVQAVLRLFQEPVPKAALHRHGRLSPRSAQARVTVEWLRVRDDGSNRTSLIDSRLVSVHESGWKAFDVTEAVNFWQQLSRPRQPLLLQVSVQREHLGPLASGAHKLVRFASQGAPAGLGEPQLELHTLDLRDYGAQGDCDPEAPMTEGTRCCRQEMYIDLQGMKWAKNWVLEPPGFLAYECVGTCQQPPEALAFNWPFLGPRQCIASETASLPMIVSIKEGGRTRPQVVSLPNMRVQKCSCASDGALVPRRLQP

[14] = target: Calmodulin-1 (Homo sapiens) (UniProt P0DP23); assay: CALM1 binders on microarrays, EGTA buffer, profiling panel, biochemical, small-molecule microarray, Cy5-labelled CALM1 (AID 1111); settings: Cy5-CALM1 binding fluorescence, higher = more signal;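 note: labelled calmodulin applied in Tris saline Tween buffer holding calcium plus EGTA and DTT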
[15] = target: Calmodulin-1 (Homo sapiens) (UniProt P0DP23); assay: calcium-bound CALM1 binders on microarrays, profiling panel, artefact control for SMM control-protein annotation, biochemical, small-molecule microarray, Cy5-labelled CALM1, plus calcium (AID 1112); settings: Cy5-CALM1 binding fluorescence, higher = more signal;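 note: score merges spot fluorescence with signal to noise from triplicate slides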
[16] = small-molecule microarray binders of probe aWnt5a, primary screen, biochemical, biotinylated probe, 635/667 nm fluorescence (AID 1113); settings: higher = more signal;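 note: score merges 667 nm fluorescence intensity with signal-to-noise per printed feature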
[17] = small-molecule microarray binders of probe aShh, primary screen, biochemical, biotinylated probe, 635/667 nm fluorescence (AID 1114); settings: higher = more signal;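 note: probe is biotin-labelled aShh protein from a stem cell growth factor screen; measures binding of labelled protein to compounds printed on the slide; score merges feature fluorescence at 667 nm with signal-to-noise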
[18] = small-molecule microarray binders of probe aNog, primary screen, biochemical, biotinylated probe, 635/667 nm fluorescence (AID 1115); settings: higher = more signal;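 note: probe is biotinylated aNog protein used at 0.15 µg/mL for 1 h at 4 C; z-score combines 667 nm fluorescence of each spot with its signal to noise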
[19] = target: Torsin-1A-interacting protein 1 (Homo sapiens) (UniProt Q5JTV8); assay: LAP1 binders from COS7 cell lysate, primary screen, small-molecule microarray, 635/667 nm fluorescence (AID 1116); settings: COS7-hLAP1 lysate binding, 635 nm fluorescence, higher = more signal
Chain of Torsin-1A-interacting protein 1 (Homo sapiens) (Q5JTV8 whole entry, looked up): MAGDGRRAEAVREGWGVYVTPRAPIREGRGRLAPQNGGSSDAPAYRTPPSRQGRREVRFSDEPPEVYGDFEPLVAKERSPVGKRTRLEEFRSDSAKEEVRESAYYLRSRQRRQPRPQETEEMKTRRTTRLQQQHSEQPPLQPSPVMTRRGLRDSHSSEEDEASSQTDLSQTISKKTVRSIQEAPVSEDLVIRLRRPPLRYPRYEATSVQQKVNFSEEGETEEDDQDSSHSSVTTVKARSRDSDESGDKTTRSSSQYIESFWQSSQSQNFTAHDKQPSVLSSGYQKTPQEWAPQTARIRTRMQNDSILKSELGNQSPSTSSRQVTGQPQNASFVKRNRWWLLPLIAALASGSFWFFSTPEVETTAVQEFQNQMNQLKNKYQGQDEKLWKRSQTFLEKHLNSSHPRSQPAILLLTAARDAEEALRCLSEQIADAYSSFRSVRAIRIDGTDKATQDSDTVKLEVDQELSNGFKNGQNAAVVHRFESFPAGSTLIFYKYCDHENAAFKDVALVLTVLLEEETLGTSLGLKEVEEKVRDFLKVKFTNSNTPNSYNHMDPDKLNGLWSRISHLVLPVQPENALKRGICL

[20] = target: Alpha-bungarotoxin (Bungarus multicinctus) (UniProt P60615); assay: alpha-bungarotoxin binders on microarray, profiling panel, artefact control for SMM control protein annotation, biochemical, small-molecule microarray, Alexa647 label, 635/667 nm fluorescence (AID 1117); settings: alpha-BTX-A647 binding fluorescence, higher = more signal
Chain of Alpha-bungarotoxin (Bungarus multicinctus) (P60615 whole entry, looked up): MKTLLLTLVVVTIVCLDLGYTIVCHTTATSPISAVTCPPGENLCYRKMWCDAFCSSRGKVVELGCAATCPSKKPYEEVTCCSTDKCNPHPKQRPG

Row | SMILES | composite z-score [1] | composite z-score [2] | composite z-score [3] | z-score [4] | composite z-score [5] | composite z-score [6] | composite z-score [7] | composite z-score [8] | composite z-score [9] | composite z-score [10] | composite z-score [11] | z-score [12] | composite z-score [13] | composite z-score [14] | composite z-score [15] | composite z-score [16] | composite z-score [17] | composite z-score [18] | composite z-score [19] | composite z-score [20]
1 | C#CCCCON=C1[C@H]2CCn3c(=O)n(Cc4cc5c(cc4Cl)OCO5)c(=O)n3[C@H]2[C@H](O)[C@@H]2O[C@H]12 | 0.216 | -0.23 | -0.648 | -0.0845 (inactive) | 0.914 | 0.557 | 0.664 | 0.641 | 0.541 | 0.0951 | 0.493 | 0.113 | 0.711 | -0.692 | -1.22 | -0.129 | -0.273 | -0.162 | 0.526 | 0.499
2 | O=C1C=C[C@@H](O)[C@@H]2[C@@H]3C(=O)N(c4cccc(Oc5ccccc5)c4)C(=O)[C@@H]3CC[C@@H]12 | 0.378 | -0.147 | -0.597 | -0.856 (inactive) | 0.322 | 0.499 | 0.386 | 0.438 | 0.503 | -0.0914 | 0.242 | -2.07 | 0.594 | -0.203 | -0.477 | -0.152 | -0.0626 | -0.381 | 0.503 | 0.0671
3 | CC(=O)OC[C@H]1O[C@@H](ON=C(C)CCC(=O)OC[C@H]2O[C@H](C#Cc3ccccc3)C=C[C@@H]2Oc2ccc(C)cc2)[C@H](OC(C)=O)[C@@H](OC(C)=O)[C@@H]1OC(C)=O | 0.888 | -0.148 | -0.561 | -0.188 (inactive) | 0.782 | 1.11 | 0.603 | 0.786 | 0.911 | -0.0231 | 1.18 | -1.2 | 0.713 | 0.49 | -0.304 | -0.0735 | -0.0769 | -0.156 | 0.415 | -0.0285
4 | COC(=O)CC=C[C@@H](C)[C@@H](C=NOC[C@@H](O)COCc1ccco1)OC | 1.05 | -0.589 | -1.34 | -0.485 (inactive) | -0.469 | 0.149 | -0.446 | -0.0313 | 1.15 | 0.533 | 0.134 | 0.674 | 0.999 | -0.809 | -2.21 | -0.172 | -0.243 | -0.353 | 0.329 | -0.741
5 | O=C1[C@H]2[C@H]3[C@H](O)[C@H](O)CC(=NOCc4ccccc4)[C@@H]3CC[C@H]2C(=O)N1c1cccc(Oc2ccccc2)c1 | 1.03 | -0.173 | -0.186 | -0.055 (inactive) | 0.485 | 0.38 | 0.201 | 0.48 | 0.0072 | -0.202 | 1.32 | 0.0134 | -0.0065 | -0.0299 | -0.699 | -0.096 | 0.0639 | 0.0051 | 0.902 | 0.626
6 | COC(OC)[C@@H](C)[C@H](OC)[C@@H](C)[C@H](OC)c1ccccc1 | -0.15 | -0.185 | -0.449 | -1.31 (inactive) | 0.0549 | -0.485 | 0.231 | 0.327 | 0.392 | 0.499 | -0.567 | 0.928 | 0.4 | -1.15 | -0.647 | -0.225 | -0.273 | 0.108 | 0.0678 | -0.0469
7 | C=CC[C@@H]1C=C[C@H](ON=C[C@@H](NS(=O)(=O)c2ccc(C)cc2)[C@H](C)C=CCC(=O)OC)[C@@H](CO)O1 | 0.296 | -0.353 | -0.642 | 0.463 (inactive) | 0.0083 | -0.0166 | 0.516 | 0.566 | 0.619 | 1.15 | -0.782 | -0.0493 | 0.917 | -0.83 | -0.984 | -0.13 | -0.138 | -0.402 | 0.269 | 0.452
8 | CC(C)(C)N1C(=O)[C@H]2[C@H]3[C@H](O)[C@H](O)CC(=NNC(=O)OCc4ccccc4)[C@H]3CC[C@H]2C1=O | -0.195 | 0.0773 | -0.525 | -0.422 (inactive) | 0.72 | 0.792 | 0.208 | 0.889 | 0.608 | -1.06 | 0.978 | -1.9 | 0.613 | -0.0736 | -0.313 | -0.107 | 0.0141 | 0.0516 | 0.522 | 0.613
9 | CO[C@H]1COC(=O)CC=C[C@@H](C)COC(=O)[C@H]2CCCN2C(=O)CC=C[C@H]1C | 1.3 | -0.268 | -1.16 | -0.104 (inactive) | 0.756 | 1.01 | 1.29 | 1.45 | 1.9 | 1.32 | -0.858 | -0.0849 | 1.48 | -1.05 | -1.72 | -0.0721 | 0.684 | -0.542 | 1.03 | -1.25
10 | C[C@]12CCC3c4ccc(OCC5CO5)cc4CCC3C1CC[C@@H]2O (stereo not given in full) | 0.728 | 0.527 | 0.596 | 0.147 (inactive) | 0.457 | -0.309 | 0.182 | 0.239 | 0.0294 | 0.944 | 0.629 | -2.71 | 0.242 | 0.964 | 0.285 | -0.0346 | 0.0062 | 0.316 | 0.542 | 1.59
11 | COC(=O)CC=C[C@@H](C)[C@@H](C=NOC[C@@H](O)COCc1ccco1)NS(=O)(=O)c1ccc(C)cc1 | 0.406 | -0.87 | -1.13 | 0.46 (inactive) | -0.168 | -0.268 | 0.497 | 0.914 | 0.864 | 1.65 | -1.24 | -0.42 | 1.04 | -2.79 | -2.64 | -0.166 | -0.162 | -0.252 | -0.435 | -0.672
